# PubChem BioAssay (NCATS)
# Records with an inconclusive call do not appear. Unmarked numbers belong to inactive results. Calls follow the shape of the dose curve; as a rule, active = well fitted activation curve with a large enough effect; inconclusive = small, poorly fitted or top-dose-only effect; inactive = no such curve, though single readings can be large or run the other way.
# Biological target: Cellular tumor antigen p53 (Homo sapiens) (UniProt P04637)
# Assay: Primary qHTS for small molecule compounds that upregulate eGFP-tagged delta133p53alpha (in N-terminal) cells. (AID 2060322);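 also: series mostly up to about 56 µM; 0% = DMSO vehicle and 100% = reference activator; nearly all actives have a fitted effect of over 75% in size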
# Conditions: NCI-H358 eGFP-delta133p53alpha fluorescence, 24 h; activation: active compounds read high
# Method in brief: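 NCI-H358 cells pre-induced 24 h with 10 ng/ml doxycycline to express N-terminal eGFP-delta133p53alpha, then dosed 24 h at 37C without doxycycline; fixed, Hoechst-stained, GFP intensity by laser scanning cytometry, normalized to DMSO (0%) and 57.5 uM 5-azacytidine (100%).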
# Chain of Cellular tumor antigen p53 (Homo sapiens) (P04637 whole entry, looked up): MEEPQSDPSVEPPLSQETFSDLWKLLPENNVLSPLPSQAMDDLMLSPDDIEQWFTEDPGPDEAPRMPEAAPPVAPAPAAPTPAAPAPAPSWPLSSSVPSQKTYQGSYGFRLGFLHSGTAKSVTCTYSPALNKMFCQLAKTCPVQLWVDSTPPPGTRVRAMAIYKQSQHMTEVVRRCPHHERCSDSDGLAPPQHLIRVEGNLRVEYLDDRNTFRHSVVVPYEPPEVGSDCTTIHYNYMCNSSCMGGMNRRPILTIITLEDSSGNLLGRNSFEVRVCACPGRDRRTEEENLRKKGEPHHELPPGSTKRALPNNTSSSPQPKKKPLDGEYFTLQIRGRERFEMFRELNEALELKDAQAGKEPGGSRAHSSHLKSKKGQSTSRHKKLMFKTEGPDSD
row,Compound,activation
1,O=C(CCO[C@@H]1O[C@H](CO)[C@@H](O)[C@H](O)[C@H]1O)c1ccc(O)cc1,-6.87%
2,C=C1[C@@H](C2=CC(=O)OC2)CC[C@@]2(O)[C@@H]1CC1[C@H]2CC[C@@H]2C[C@@H](O[C@H]3O[C@@H](C)[C@@H](O[C@@H]4O[C@H](CO[C@@H]5O[C@H](CO)[C@@H](O)[C@H](O)[C@H]5O)[C@@H](O)[C@H](O)[C@H]4O)[C@H](OC)[C@H]3O)CC[C@]12C (stereo partly drawn),7.14%
3,C=C(C)[C@@H]1CC[C@]2(C(=O)O)CC[C@]3(C(=O)O)[C@H](CCC4[C@@]5(C)CCC(=O)C(C)(C)C5CC[C@]43C)C12 (stereo partly drawn),33.9%
4,C[C@@H]1O[C@@H](O[C@H]2[C@H](O)[C@@H](O)[C@H](OC3CCC4(C)C5CCC(C)(C(CO)OC6OC(CO)C(O)C(O)C6O)CC5=CCC4C3(C)C)O[C@@H]2CO)[C@H](O)[C@H](O)[C@H]1O (stereo partly drawn),-22.9%
5,CC(=O)c1c(C)cc(O[C@@H]2O[C@H](CO)[C@@H](O)[C@H](O)[C@H]2O)cc1O,-9.92%
6,Cc1coc2c1CC1OC1(C)CCC1OC1(C)C2 (stereo not drawn),4.46%
7,CC(=O)C12OC(C)(C)OC1CC1C3CCC4=CC(=O)C=CC4(C)C3(F)C(O)CC12C (stereo not drawn),-9.67%
8,CC(C)=CCC[C@](C)(O[C@@H]1O[C@H](CO)[C@@H](O)[C@H](O)[C@H]1O)[C@H]1CC[C@]2(C)[C@@H]1[C@H](O)CC1[C@@]3(C)CC[C@H](O)C(C)(C)C3[C@@H](O[C@@H]3O[C@H](CO)[C@@H](O)[C@H](O)[C@H]3O[C@@H]3O[C@@H](C)[C@H](O)[C@@H](O)[C@H]3O)C[C@]12C (stereo partly drawn),-21.4%
